Records with an inconclusive call do not appear. Entries that show only a call come without a potency. Values without a mark were called inactive. The source made the active and inactive calls. Calls follow the shape of the dose curve; as a rule, active = well fitted inhibition curve with a large enough effect; inconclusive = small, poorly fitted or top-dose-only effect; inactive = no such curve, though single readings can be large or run the other way.

Sequence of Rap guanine nucleotide exchange factor 3 (Homo sapiens) (O95398 whole entry, looked up): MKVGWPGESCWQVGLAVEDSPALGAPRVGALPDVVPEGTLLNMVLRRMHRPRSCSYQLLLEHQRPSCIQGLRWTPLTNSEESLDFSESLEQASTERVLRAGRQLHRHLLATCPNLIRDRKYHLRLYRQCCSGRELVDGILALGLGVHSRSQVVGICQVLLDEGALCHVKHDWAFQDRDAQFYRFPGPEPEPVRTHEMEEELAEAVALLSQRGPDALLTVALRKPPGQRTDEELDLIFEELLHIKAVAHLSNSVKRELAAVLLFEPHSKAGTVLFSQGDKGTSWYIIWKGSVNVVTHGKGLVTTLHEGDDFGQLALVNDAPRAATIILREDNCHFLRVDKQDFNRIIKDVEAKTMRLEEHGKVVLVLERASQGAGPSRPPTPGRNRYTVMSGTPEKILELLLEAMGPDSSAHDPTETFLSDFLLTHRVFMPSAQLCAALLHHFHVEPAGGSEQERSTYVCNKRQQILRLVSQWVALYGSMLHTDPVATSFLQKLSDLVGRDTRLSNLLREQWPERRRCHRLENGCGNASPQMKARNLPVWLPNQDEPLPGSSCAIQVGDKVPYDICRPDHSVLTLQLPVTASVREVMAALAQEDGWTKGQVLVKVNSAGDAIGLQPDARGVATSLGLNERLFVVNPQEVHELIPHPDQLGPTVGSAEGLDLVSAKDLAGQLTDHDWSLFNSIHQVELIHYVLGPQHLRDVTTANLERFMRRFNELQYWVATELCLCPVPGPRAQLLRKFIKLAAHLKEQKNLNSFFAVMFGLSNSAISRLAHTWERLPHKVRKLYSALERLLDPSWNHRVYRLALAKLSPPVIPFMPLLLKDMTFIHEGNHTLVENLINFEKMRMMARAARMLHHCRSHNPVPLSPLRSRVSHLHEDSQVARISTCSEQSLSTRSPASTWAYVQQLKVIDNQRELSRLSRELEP

This test deals with Rap guanine nucleotide exchange factor 3 (Homo sapiens) (UniProt O95398). Description: Counterscreen qHTS for antagonist of cAMP-regulated guanine nucleotide exchange factor 3 (EPAC1) (AID 1645888). Particulars: Rap1B-BODIPY-GDP nucleotide exchange, fluorescence; series mostly up to 154 µM. A digest of the protocol:
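Measured: fluorescence of BODIPY-GDP bound to Rap1B, which falls as exchange proceeds. Conditions include 50 uM competing GDP, 5 and 30 min reads, and a later cAMP challenge for antagonist detection.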
For `C[n+]1ccc(/C=C/c2c[nH]c3ccccc23)cc1`, the Potency entry is “inactive”.
With `CCOc1ccc(C(=O)CCc2nc3ccccc3s2)cc1`, the activity change, negative = inhibition is -7.41% [at 30.8 µM].
For the compound `Cc1ccc2oc(=O)n(Cc3ccc(OC(C)C)cc3)c2c1`, the Potency result was “inactive”.
For `CCOc1ccc(S(=O)(=O)Nc2cc(SCC(=O)O)c(O)c3ccccc23)cc1`, the Potency result is “inactive”.
The same measure, in the same setting: as for `CN1CC=C2C(C#N)=C(N)C(C#N)(C#N)C(c3ccsc3)C2C1` (stereo unspecified), the entry is “inactive”; as for `CN1CC=C2C(C#N)=C(N)C(C#N)(C#N)[C@H](c3cccc(Cl)c3)C2C1` (stereo partly specified), “inactive”.
On the same count and under the same terms, as for `O=[N+]([O-])c1c(Nc2ccccn2)cc(Cl)c2nonc12`, the entry is “inactive”.
The same measure, in the same setting: as for `COc1cccc(/C=N/NC(=O)c2[nH]nc3c2CCc2ccccc2-3)c1O`, the entry is “inactive”; as for `Cn1ccc(=Nc2ccc(NC(=O)c3ccc(N=c4ccn(C)c5ccc([N+](=O)[O-])cc45)cc3)cc2)cc1`, “inactive”.
Regarding `COC(=O)c1cc2ccccc2n1S(=O)(=O)c1ccccc1`, the Potency entry is “inactive”.
The same measure, in the same setting: as for `Cc1cc(/C=C2\SC(=S)N(Cc3ccco3)C2=O)c(C)n1-c1cccnc1`, the entry is “inactive”; as for `CCCCN1C(=O)/C(=C/C=C2/CC(C)(C)CN2C)SC1=S`, “inactive”; as for `COc1cccc(/C(O)=C/c2nc3ccc(C(=O)NCCc4ccc(Cl)cc4)cc3[nH]c2=O)c1`, “inactive”.
Take `CCOCCCNc1nc2c(C)cccn2c(=O)c1/C=C1\SC(=S)N(CC(C)C)C1=O`: the Potency result was “inactive”.
Still for that read-out and setting: as for `CN1c2ccccc2C(C)(C)C12C=Nc1c(cc(N3CCOCC3)c3ccccc13)O2` (stereo unspecified), the entry is “inactive”; as for `CCOc1ccc(-c2nn(-c3ccccc3)cc2/C=C2\SC(=S)N(C3CCS(=O)(=O)C3)C2=O)cc1` (stereo unspecified), “inactive”.

The values above are taken from PubChem BioAssay (NCATS).
